DAX1 inh-1: blocks DAX1 repression of SF-1 activated StAR promoter; HEK293T StAR-luciferase reporter, SF-1/DAX-1 repression relief; inhibition, % at 6.8 µM; 370,000 compounds, 1.1% hits; AID 652010;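 active = inhibition above the mean over all tested compounds plus 3 SD, cut at about 3.6% in these data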;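 note: 0% = DAX-1 cells with DMSO and 100% = cells lacking DAX-1 with DMSO; higher inhibition means more luminescence from relief of DAX-1 repression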
hgDAF-12 ag: hgDAF-12 agonism, primary luciferase screen | HEK293 GAL4-hgDAF12 UAS-luciferase reporter, agonist luminescence; normalized to butyrate control | activation, % at 6.8 µM | 370,000 compounds, 1.8% hits | AID 687014;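 active = activation above a cutoff set at the mean of all screened compounds plus 3 SD, cut at about 10% in these data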;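 note: 0% = DMSO wells and 100% = sodium butyrate wells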
DAX1 inh-2: inhibits human nuclear receptor DAX1; HEK293 Gal4-DAX1 luciferase reporter, luminescence; P51843; 340,000 compounds, 0.99% hits; inhibition, % at 6.75 µM; AID 504766;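 active = inhibition above the mean over all tested compounds plus 3 SD, cut at about 4.2% in these data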;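 note: 0% = DAX1-transfected cells with DMSO and 100% = empty-vector control cells with DMSO; inhibition shows as a rise in luminescence from relieved DAX1 repression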
Target sequence (P51843 207-470 limits assumed): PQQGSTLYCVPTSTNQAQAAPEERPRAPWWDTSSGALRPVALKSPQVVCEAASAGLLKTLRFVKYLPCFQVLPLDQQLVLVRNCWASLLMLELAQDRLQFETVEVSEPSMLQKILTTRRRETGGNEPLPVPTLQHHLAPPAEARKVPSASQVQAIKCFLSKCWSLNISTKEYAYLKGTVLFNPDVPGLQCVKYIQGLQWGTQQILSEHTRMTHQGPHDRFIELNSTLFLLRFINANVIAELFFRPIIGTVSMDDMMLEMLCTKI
hcDAF12 agonist: H. contortus DAF-12 activation, primary screen; 370,000 compounds, 1.4% hits; HEK293 hcDAF-12 lit1-tk-luc reporter, luminescence; 0% DMSO, 100% Δ7-dafachronic acid; activation, % at 6.8 µM;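 active = activation above the mean of all tested compounds plus 3 SD, cut at about 5.5% in these data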;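 note: 100% = response to 3 µM Δ7-dafachronic acid high control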
ssDAF-12 act: S. stercoralis DAF-12 activation, primary screen; 370,000 compounds, 1% hits; activation, % at 6.8 µM; HEK293 ssDAF-12/GRIP1 lit1-tk-luc reporter, luminescence; % of 3 µM dafachronic acid response;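 active = activation above the mean over all tested compounds plus 3 SD, cut at about 0.9% in these data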;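 note: 0% = DMSO-only wells and 100% = 3 µM delta7-dafachronic acid wells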
SMARCA2 act: SMARCA2 function activation, primary screen | MG213 cells, MMTV-luciferase reporter, dexamethasone, overnight | 370,000 compounds, 1% hits | activation, % at 9.1 µM; in the data active = activation above about 7.8%;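 note: 0% = vehicle wells and 100% = reference activator wells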
DAX1 inh confirm: confirmation of human DAX1 (NR0B1) inhibitors; 2,400 compounds, 87% hits; inhibition, % at 6.8 µM; HEK293T StAR-promoter luciferase reporter, SF-1/DAX-1 repression; shares compounds with DAX1 inh-1;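 active = inhibition above the average of every tested compound plus 3 SD, cut at about 3.8% in these data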;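 note: 0% = DAX-1 cells with DMSO and 100% = no DAX-1 control cells with DMSO; active compounds raise luminescence by relieving repression of the StAR reporter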
SF1 mutant ctr: nonselective inhibitor or artifact in SF-1 mutant DAX1 counter-screen; AID 652136; inhibition, % at 6.8 µM; HEK293 StAR-luciferase, SF-1 AF2 mutant, luminescence; 2,400 compounds, 78% hits; shares compounds with DAX1 inh-1;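 active = inhibition above the mean of all tested compounds plus 3 SD, cut at about 3% in these data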;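 note: 0% = DAX-1 transfected cells with DMSO and 100% = cells without DAX-1 with DMSO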
SMARCA2 conf: confirmation of SMARCA2 (BRM) function activators; AID 652260; shares compounds with SMARCA2 act; MG213 cells, MMTV-luciferase with dexamethasone, luminescence, overnight; MG213 cells expressing E1A, Rb sequestered; DMSO wells 0%, reference activator 100%; activation, % at 9.1 µM; 3,500 compounds, 30% hits;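 active = activation above its plate's cutoff, the mean activation of tested wells plus 3 SD, cut at about 7.9% in these data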
VP16 Luc act: activates GAL4-VP16 luciferase, flagging SMARCA2 activator hits | shares compounds with SMARCA2 act | HEK293 GAL4-VP16 pG5luc reporter, luciferase luminescence; scaled: DMSO wells 0%, SAHA wells 100% | activation, % at 9.1 µM | 3,500 compounds, 41% hits;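 active = activation above the solvent-only control well mean plus 3 SD, averaged across control plates, cut at about 5.2% in these data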
LXR ag: counter-screen for hcDAF-12 agonists: agonists of human LXR-beta; shares compounds with hcDAF12 agonist; HEK293 Gal4-LXR tk-luc reporter, luminescence, 24 h; normalized: DMSO 0%, positive control 100%; activation, % at 6.8 µM; 3,400 tested, under 10 active; AID 743027;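 active = mean percent activation of the reporter above a cutoff set as the average over tested compounds plus their standard deviation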
Target sequence (P55055 whole entry, looked up, the tested form may be a part): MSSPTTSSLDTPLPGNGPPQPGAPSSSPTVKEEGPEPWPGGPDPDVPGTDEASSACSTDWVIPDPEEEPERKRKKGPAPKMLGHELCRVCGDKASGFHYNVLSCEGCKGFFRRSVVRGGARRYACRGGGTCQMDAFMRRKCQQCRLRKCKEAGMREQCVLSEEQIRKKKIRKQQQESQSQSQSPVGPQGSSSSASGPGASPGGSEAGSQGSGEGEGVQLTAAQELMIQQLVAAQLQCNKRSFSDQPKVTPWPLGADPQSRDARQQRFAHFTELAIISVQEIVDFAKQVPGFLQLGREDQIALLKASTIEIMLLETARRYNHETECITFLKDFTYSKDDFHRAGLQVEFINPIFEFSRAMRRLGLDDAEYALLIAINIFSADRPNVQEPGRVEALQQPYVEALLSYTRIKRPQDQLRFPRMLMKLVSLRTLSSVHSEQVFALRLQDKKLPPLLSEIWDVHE
hcDAF12 conf: hcDAF-12 agonism, confirmation assay; HEK293 hcDAF-12 lit1-tk-luc reporter, luminescence; % of Δ7-dafachronic acid response; 3,400 compounds, 61% hits; activation, % at 6.8 µM; shares compounds with hcDAF12 agonist;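 active = mean activation across triplicate tests above the threshold derived from the earlier primary screen, cut at about 5.5% in these data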;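 note: 0% = DMSO only wells and 100% = 3 µM Δ7-dafachronic acid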
hgDAF12 ag: hgDAF-12 agonism, confirmation assay; HEK293 GAL4-hgDAF12 luciferase reporter, agonist mode; percent of butyrate response; activation, % at 6.8 µM; shares compounds with hgDAF-12 ag; AID 743050; 3,300 compounds, 80% hits;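 active = mean activation over triplicate wells above the hit cutoff derived from the earlier primary screen, cut at about 11% in these data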;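 note: 0% = DMSO low control and 100% = 2 mM sodium butyrate high control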
LXRb DAF12 ctr: LXR-beta agonism as DAF-12 counter-screen. AID 743051. shares compounds with hgDAF-12 ag. 3,300 tested, under 10 active. activation, % at 6.8 µM. HEK293 Gal4-LXR luciferase reporter, 24 h;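 active = mean activation of the triplicate above a set limit carried over from the primary screen, none filed active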
* hit, by the source's call. This is a sample that favours compounds with a hit; in the whole collection about 4.8% have one here.

How did CN1CCN(c2ccc(-c3cccc(NC(=O)COc4ccccc4)c3)nn2)CC1 do in these assays?
DAX1 inh-1: 10.2*; hgDAF-12 ag: 13.0*; DAX1 inh-2: 1.0; hcDAF12 agonist: 4.7; ssDAF-12 act: 0.9; SMARCA2 act: 8.4*; DAX1 inh confirm: 7.2*; SF1 mutant ctr: 2.2; SMARCA2 conf: 5.8; VP16 Luc act: 12.5*

How did CC(C)N1CCC(=NNC(=O)c2cccs2)CC1 do in these assays?
DAX1 inh-1: 9.6*; hgDAF-12 ag: 14.3*; DAX1 inh-2: 1.0; hcDAF12 agonist: 6.1*; ssDAF-12 act: 1.5*; SMARCA2 act: 5.3; DAX1 inh confirm: 2.4; SF1 mutant ctr: 2.3; hgDAF12 ag: 4.2; LXRb DAF12 ctr: 0.0

How did Cc1ccccc1C(=O)Nc1nnc(-c2ccco2)s1 do in these assays?
DAX1 inh-1: 5.2*; hgDAF-12 ag: 16.1*; DAX1 inh-2: -0.9; hcDAF12 agonist: 9.4*; ssDAF-12 act: 1.1*; SMARCA2 act: 0.0; DAX1 inh confirm: 9.0*; SF1 mutant ctr: 4.1*; LXR ag: 1.4; hcDAF12 conf: 8.2*; hgDAF12 ag: 12.2*; LXRb DAF12 ctr: 0.7

How did O=C(/C=C\Nc1ccccn1)c1ccccc1 do in these assays?
DAX1 inh-1: 5.3*; hgDAF-12 ag: 8.7; DAX1 inh-2: -2.0; hcDAF12 agonist: 11.8*; ssDAF-12 act: 0.6; SMARCA2 act: 4.9; DAX1 inh confirm: 10.0*; SF1 mutant ctr: 0.6; LXR ag: 1.3; hcDAF12 conf: 9.7*

What do the screens show for `Cn1cccc1C(=O)OCC(=O)c1c[nH]c2ccccc12`?
DAX1 inh-1: 4.7*; hgDAF-12 ag: 13.8*; DAX1 inh-2: 4.0; hcDAF12 agonist: 10.6*; ssDAF-12 act: 0.4; SMARCA2 act: 6.1; DAX1 inh confirm: 16.0*; SF1 mutant ctr: 8.1*; LXR ag: 1.4; hcDAF12 conf: 6.3*; hgDAF12 ag: 13.8*; LXRb DAF12 ctr: 0.8

What do the screens show for `CCN(CC)CCN(C(=O)c1ccc2ncsc2c1)c1nc2cc3c(cc2s1)OCO3`?
DAX1 inh-1: 14.8*; hgDAF-12 ag: 17.4*; DAX1 inh-2: -0.8; hcDAF12 agonist: 15.9*; ssDAF-12 act: 2.6*; SMARCA2 act: 3.7; DAX1 inh confirm: 10.6*; SF1 mutant ctr: 11.3*; LXR ag: 1.5; hcDAF12 conf: 11.0*; hgDAF12 ag: 15.1*; LXRb DAF12 ctr: 0.6

How did COc1ccc(-c2cc(C)nc3c(-c4ccccc4)cnn23)cc1 do in these assays?
DAX1 inh-1: 11.8*; hgDAF-12 ag: 13.8*; DAX1 inh-2: 0.3; hcDAF12 agonist: 5.1; ssDAF-12 act: 0.0; SMARCA2 act: 0.1; DAX1 inh confirm: 15.5*; SF1 mutant ctr: 7.8*; hgDAF12 ag: 8.7; LXRb DAF12 ctr: 1.5

How did CCc1ccc(C(O)c2ncc(-c3ccccc3Cl)[nH]2)cc1 (configuration not stated) do in these assays?
DAX1 inh-1: -0.5; hgDAF-12 ag: -0.8; hcDAF12 agonist: 0.8; ssDAF-12 act: -1.4; SMARCA2 act: -2.2

How did Cc1cc(-c2cn3ccccc3n2)c(C)n1-c1ccccc1 do in these assays?
DAX1 inh-1: 4.6*; hgDAF-12 ag: 13.6*; DAX1 inh-2: 3.6; hcDAF12 agonist: 5.7*; ssDAF-12 act: 0.3; SMARCA2 act: 10.2*; DAX1 inh confirm: 16.6*; SF1 mutant ctr: 5.4*; SMARCA2 conf: 5.5; VP16 Luc act: 8.2*; hgDAF12 ag: 7.2; LXRb DAF12 ctr: 0.9

Results for Cc1ccc(C#N)c(SCC(=O)Nc2nccs2)n1 ?
DAX1 inh-1: 6.3*; hgDAF-12 ag: 20.2*; DAX1 inh-2: -0.3; hcDAF12 agonist: 17.6*; ssDAF-12 act: 3.0*; SMARCA2 act: 13.9*; DAX1 inh confirm: 12.0*; SF1 mutant ctr: 6.6*; SMARCA2 conf: 6.0; VP16 Luc act: 4.4; LXR ag: 2.2; hcDAF12 conf: 22.3*

How did Cc1ccc(-c2nc3ccc([N+](=O)[O-])cc3[nH]2)cc1 do in these assays?
DAX1 inh-1: 9.2*; hgDAF-12 ag: 17.8*; DAX1 inh-2: -2.4; hcDAF12 agonist: 7.1*; ssDAF-12 act: -0.1; SMARCA2 act: 3.5; DAX1 inh confirm: 13.8*; SF1 mutant ctr: 6.7*; LXR ag: 1.3; hcDAF12 conf: 7.1*; hgDAF12 ag: 17.7*; LXRb DAF12 ctr: 1.0

Results for O=C(Nc1ccc2c(c1)OCO2)c1ccc(Cl)s1 ?
DAX1 inh-1: 4.6*; hgDAF-12 ag: 16.4*; DAX1 inh-2: 0.3; hcDAF12 agonist: 14.2*; ssDAF-12 act: 1.9*; SMARCA2 act: 6.4; DAX1 inh confirm: 11.6*; SF1 mutant ctr: 9.9*; LXR ag: 1.7; hcDAF12 conf: 12.0*; hgDAF12 ag: 21.0*; LXRb DAF12 ctr: 1.1

Results for C=CC(C)N1C(=O)S/C(=C\c2ccc(N3CCOCC3)cc2C)C1=O (configuration not stated) ?
DAX1 inh-1: 0.6; hgDAF-12 ag: 7.1; DAX1 inh-2: 1.8; hcDAF12 agonist: 1.4; ssDAF-12 act: -0.8; SMARCA2 act: -2.6

Screens from PubChem.
